# aSyn yeast inh: qHTS of alpha-syn Inhibitors | Yeast expressing alpha-synuclein, growth rescue, BacTiter-Glo, 24 h | Potency, µM (titrated, usually from 46.1 µM), for inactives: at the top dose growth rescue (activation), hits mostly activators | 0.14% of 370,000 active; note: % of control where 0% means no effect; nearly all actives have a fitted effect of over 65% in size
#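 Readout is rescue of growth in alpha-synuclein-expressing yeast, so inhibitors of toxicity appear as activators. Growth after 24 hr at 30 deg C in galactose medium is quantified by luminescence.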
# TDP43 rescue: qHTS of TDP-43 Inhibitors; TDP-43 expressing yeast growth rescue, BacTiter-Glo, 24 h; Potency, µM (highest dose often 46.1 µM), without a hit: top-dose growth rescue (activation), hits mostly activators; 1.8% of 410,000 active; AID 652104, 2013; note: % of control where 0% means no effect; nearly all actives have a fitted effect of over 50% in size
#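 Cell-based yeast growth screen: TDP-43 expression induced in galactose, inoculum OD600=0.02 after raffinose pregrowth to mid-log. Read-out BacTiter-Glo luminescence at 24 hr, 30 deg C; inhibition of toxicity seen as signal increase.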
# FUS suppressor: qHTS for Suppressors of FUS Proteinopathy: Primary screen using FUS-linked yeast assay | S. cerevisiae FUS-expressing, growth rescue, OD600, 24 h | Potency, µM (highest dose often 76.6 µM), most hits filed as activators | 0.24% of 390,000 active | AID 1347120, 2019;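 note: plate controls were DMSO vehicle for no effect and reference control for full effect; nearly all actives have a fitted effect of over 55% in size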
#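 Yeast expressing FUS under galactose induction, OD 0.005 in 2% galactose medium; compounds in a dilution series, 24 h at 30C. Growth rescue by absorbance at 600 nm; CP55940 positive control, DMSO negative.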
# Abeta rescue: qHTS for compounds that reverse cellular toxicity of Amyloid beta (A-beta) peptide in yeast: Primary Screen; yeast expressing A-beta42, growth rescue, OD600, 48 h; response scale: 0% DMSO, 100% iron-clioquinol control; Potency, µM (doses to about 46.1 µM), hits mostly activators; 0.063% of 410,000 active; note: nearly all actives have a fitted effect of over 55% in size
#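 Growth rescue measured by 600 nm absorbance after 48 h yeast culture at 30 C with compound. Values normalized between DMSO and an equimolar ferric chloride plus clioquinol control.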
# Starred values were filed as active, the others as inactive; i = inactive; ? = inconclusive; · = no result given; [ ] = dose if it differs, or a comment. The list is not random: actives were taken first. Their share in the collection is about 2.1%. Calls come from the whole dose curve; as a rule, active = well fitted curve in the direction sought with a large enough effect; inconclusive = small, poorly fitted or top-dose-only effect, or another doubt; inactive = no such curve, though single readings can be large; an effect the other way counts as inactive or inconclusive. Potency is the fitted concentration of half-maximal effect.
SMILES,aSyn yeast inh,TDP43 rescue,FUS suppressor,Abeta rescue
CN(C)c1ccc(C(=O)OCC(=O)NC2CCCCCC2)cc1,-7.8%,21.8%,i,i
CCOC(=O)c1cnc(Nc2nc3ccccc3o2)nc1C,-13.5%,-11.3%,i,i
CCc1ccc(OCC(=O)NCc2ccco2)c(Br)c1,-3.3%,12.6µM*,i,i
Cc1ccc(S(=O)(=O)CNC(=S)c2cccc(C)c2)cc1,4.0%,20.5%,i,i
COc1cc(-c2csc(C)n2)ccc1O,-0.4%,15.5%,i,i
Cc1ccc(-c2csc(NC(=O)c3c(C)noc3C)n2)s1,-8.8%,11.2µM*,·,i
c1ccc(Cc2ccc(OCCn3cncn3)cc2)cc1,3.3%,?,i,i
Cc1ccc2oc3c(c(=O)c2c1)C(c1cccc(O)c1)N(c1ccccn1)C3=O (configuration not stated),-0.3%,6.5%,i,i
N/C(=N\OC(=O)c1cccc2ccccc12)c1ccncc1,?,20µM*,i,i
O=C(NCc1ccccn1)C1Nc2ccc(OC(F)(F)F)cc2C2C=CCC12 (configuration not stated),-2.7%,17.8µM*,i,i
Cc1onc(-c2ccccc2Cl)c1C(=O)Nc1ccc(-n2nncc2-c2ccco2)cc1,9.8%,-14.1%,8.91µM*,i
Cc1ccc(OCC(=O)NNC(=S)NC(=O)C(C)(C)C)c(Br)c1,23.9%,5.01µM*,i,i
COc1ccc(NC(=O)C2Cc3c(-c4ccc5c(c4)OCO5)ccnc3O2)cc1 (configuration not stated),15.2%,25.1µM*,i,i
CC(C)C(NC(=O)c1ccccc1F)C(=O)NCCc1ccccn1 (configuration not stated),-6.5%,1.5%,i,i
CCc1cccc(NC(=O)C2CCC(CNS(=O)(=O)c3ccc4c(c3)CCCC(=O)N4)CC2)c1 (configuration not stated),·,16.6%,i,i
N#CCCN(C(=O)COC(=O)COc1ccc(Cl)cc1)c1ccccc1,0.0%,-20.6%,i,i
CC(=O)Nc1cc2c(cc1[N+](=O)[O-])OCCO2,-0.4%,16.1%,i,i
O=C(OC(c1ccccc1)c1nccc2ccccc12)c1cc([N+](=O)[O-])cc([N+](=O)[O-])c1 (configuration not stated),9.4%,6.31µM*,·,i
O=C(O)C(Cc1cccs1)c1cccs1 (configuration not stated),10.5%,14.8%,i,i
Cc1c(C(=O)NCc2ccc3c(c2)OCO3)sc(=O)n1Cc1ccc(-c2ccccc2)cc1,-4.0%,23.5%,?,i
CN(C)c1ccc(-c2n(C)c3ccccc3[n+]2C)cc1,-0.6%,-14.9%,i,i
COc1ccccc1-n1c(SCC(=O)O)nc2c(sc(=S)n2-c2ccccc2C)c1=O,-1.6%,-0.7%,i,i
O=C(C1CCCN(c2ncnc3c2nc2n3CCCCC2)C1)N1CCN(c2ccccc2)CC1 (configuration not stated),0.0%,?,i,i
Oc1ccccc1/C=N/Nc1nccnc1Cl,14.1µM*,?,i,?
COc1cc2c(cc1OC)/C(=C/C(=O)c1ccc(F)cc1)NCC2,6.1%,10µM*,i,i
SMILES,aSyn yeast inh,TDP43 rescue,FUS suppressor,Abeta rescue
CC(C)(C)c1ccc(-n2nc(C(N)=O)c(O)cc2=O)cc1,9.0%,16.2%,i,i
Cn1ccc2cc(S(=O)(=O)N3CCN(S(=O)(=O)c4c(F)cccc4F)CC3)ccc21,·,·,i,·
COc1cccc(CNC(=O)c2cc(C3CC3)nc3c2cnn3C(C)C)c1,0.5%[1.84 µM],17.8µM*,?,i
CC1(C(=O)Nc2ccc3c(c2)OCCO3)CCN1C(=O)C1(c2ccc(Cl)cc2)CCC1 (configuration not stated),13.1%,12.9%,?,i
CCCOC(=O)c1ccc(NC(=O)c2cc(OC)c(OC)c(OC)c2Br)cc1,6.2%,12.6µM*,i,i
O=C(Nc1ccnn1C1CCN(C(=O)c2cccc(Cl)c2)CC1)C1CC1,6.9%,10.3%,i,i
COc1cc(Cl)c(C)cc1NC(=O)c1cnn(-c2ccc(F)cc2F)c1C1CCN(C(=O)OC(C)(C)C)CC1,·,14.0%,i,i
Cc1nc(=S)c2ccccc2[nH]1,-1.5%,14.5%,i,i
O=C1C=C(c2ccc(-c3ccccc3)cc2)C[C@@H](c2ccc(F)cc2)C1,0.9%,0.0%,i,i
Cc1nc(NC(=O)c2ccco2)sc1-c1csc(Nc2ccc(Cl)cc2)n1,-6.4%,?,22.4µM*,i
CN(C)S(=O)(=O)c1ccc(NC(=O)CSc2nc3ccccc3n2-c2ccccc2)cc1,-0.6%,-32.7%,6.31µM*,i
Oc1oc(-c2ccco2)nc1C=Nc1cccc(Cl)c1,-12.4%,28.4%,i,i
CNC(=O)c1ccc(Nc2nc(-c3ccccc3)nc3ccccc23)cc1,12.3%,0.0%,i,i
COc1ccc([C@H]2CC(=O)C=C(c3ccc(C)c([N+](=O)[O-])c3)C2)cc1,2.1%,35.5µM*,?,i
O=C(CC[C@H]1O[C@@H](n2cnc3c(NC(=O)c4ccccc4)ncnc32)[C@H](O)[C@@H]1O)NCC(c1ccccc1)c1ccccc1,-8.9%,8.7%,i,i
CC(C)(C)NC(=S)NC(=O)C12CCC3CC(CC(C3)C1)C2,-6.7%,-0.3%,i,6.31µM*
COCCNc1nc2cc(-c3ccccc3C)sc2c(=O)n1C,0.2%,0.0%,?,i
COc1ccc(-c2cc(C(=O)N3CCCc4ccccc43)no2)cc1OC,-12.4%,15.8µM*,?,i
O=S(=O)(NCc1csc(-c2cccs2)n1)c1ccc(Cl)cc1,14.6%,?,i,i
Cc1oc(-c2ccccc2Cl)nc1CSCC(=O)N1CCCC1,-0.7%,12.6µM*,i,i
COc1cc(CNc2ncnc3c2ncn3[C@H]2CN(Cc3ccc(-c4ccccc4)cc3)C[C@@H](CO)O2)cc(OC)c1OC,-2.6%,9.0%,?,i
O=[N+]([O-])c1ccc(Nc2nccc(Cl)n2)cc1,2.9%,5.62µM*,i,i
C[C@@H]1CN([C@H](C)CO)C(=O)c2cc(NC(=O)Nc3ccc(C(F)(F)F)cc3)ccc2O[C@H]1CN(C)S(=O)(=O)c1cccs1,0.2%,14.5%,10µM*,i
COc1ccc(F)cc1-c1cc(C(=O)NC2CCCCC2)[nH]n1,-5.3%,24.3%,i,i
Cc1ccccc1S(=O)(=O)N1[C@@H](c2ccccc2)C(C(=O)O)=CC[C@H]1c1ccc(Cl)cc1,0.7%,?,i,i
COc1ccc2c(c1)OC[C@H]1[C@H]2N2C(=O)CN(CCc3c[nH]c4ccccc34)C(=O)[C@@]2(C)[C@H]1c1ccccc1,-0.8%,-7.5%,22.4µM*,i
CC(C)(C)c1ccc(Oc2ccc(N)cn2)cc1,28.1%,20µM*,i,?
COc1cccc(C(=O)C2CCCN(CC3=Cc4cc(OC)ccc4OC3)C2)c1 (configuration not stated),-1.9%,-29.2%,i,i

# Bioassay records from PubChem.
